Hits are enriched below; roughly 9.4% of the tested compounds scored in any of these assays.
Rab9 prom act – Rab9 promoter activation; Huh7 Rab9 promoter-luciferase reporter, luminescence, 24 h; Potency, µM (doses to about 9.22 µM), most hits filed as activators; hit rate 2.8% among 320,000; further: nearly all actives have a fitted effect of over 60% in size
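Luciferase signal after 10 min detection reagent at ambient indicates Rab9 promoter upregulation; stably transfected Huh7 cells were treated 24 h with compound in DMSO at 37 °C, 5% CO2.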
ELG1 DNA repair – inhibitors of ELG1-dependent DNA repair in HEK293T cells; HEK293T ELG1-luciferase reporter, luminescence, 16 h; DNA damage induced by 5-fluorouridine; Potency, µM (titrated, usually from 46.1 µM), hits mostly inhibitors; hit rate 2.3% among 330,000; further: nearly all actives have a fitted effect of over 55% in size
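Cells (2,000 per well) received 5-fluorouridine plus test compound or DMSO and were incubated 16 hr at 37 °C, 5% CO2. Luciferase activity was read by luminescence 30 min after ONE-Glo addition; signal suppression marked inhibition of damage-induced ELG1 function.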
NPC1 prom act – activates the NPC1 promoter. hit rate 2.4% among 320,000. Huh7 NPC1 promoter luciferase reporter, 24 h. Potency, µM (series often up to 9.22 µM), most hits filed as activators. AID 485313; further: nearly all actives have a fitted effect of over 60% in size
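Cells: Huh7 expressing luciferase under the NPC1 promoter, 1500/well. Seeded 2 h, compound added, incubated 24 h at 37 °C. Luciferase reagent, 10 min ambient, then luminescence.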
ELG1 genotox – induces genotoxicity in HEK293T cells with luciferase-tagged ELG1; AID 504466; HEK293T ELG1-luciferase reporter, luminescence, 16 h; Potency, µM (highest dose often 46 µM), usual class: activators; hit rate 1.3% among 330,000; further: nearly all actives have a fitted effect of over 60% in size
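Screening used a luciferase reporter fused to human ELG1 in HEK293T cells. Luminescence was read on a CCD plate imager after 16 hr exposure and 30 min ONE-Glo incubation.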
SMN2 splice enh – increases expression of the SMN2 splice variant; hit rate 2.8% among 210,000; Potency, µM (top dose mostly 46.1 µM), hits mostly activators; HEK293 SMN2-luciferase splicing reporter, luminescence, 30-36 h; AID 1458; further: nearly all actives have a fitted effect of over 55% in size
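qHTS luciferase splicing reporter: luminescence rises when SMN2 exon 7 is included in transfected HEK293 cells. Compound exposure lasted 30-36 h at 37C, with 4.5 mM final sodium butyrate as control, followed by a ONE-Glo read.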
FLuc counter – firefly luciferase modulation, counter-screen for miR-21 project. P08659. purified FLuc, Km substrates, luminescence inhibition. Potency, µM (series often up to 57.5 µM), actives largely listed as inhibitors. hit rate 6.9% among 360,000. AID 588342; further: nearly all actives have a fitted effect of over 55% in size
Target sequence (P08659 whole entry, looked up): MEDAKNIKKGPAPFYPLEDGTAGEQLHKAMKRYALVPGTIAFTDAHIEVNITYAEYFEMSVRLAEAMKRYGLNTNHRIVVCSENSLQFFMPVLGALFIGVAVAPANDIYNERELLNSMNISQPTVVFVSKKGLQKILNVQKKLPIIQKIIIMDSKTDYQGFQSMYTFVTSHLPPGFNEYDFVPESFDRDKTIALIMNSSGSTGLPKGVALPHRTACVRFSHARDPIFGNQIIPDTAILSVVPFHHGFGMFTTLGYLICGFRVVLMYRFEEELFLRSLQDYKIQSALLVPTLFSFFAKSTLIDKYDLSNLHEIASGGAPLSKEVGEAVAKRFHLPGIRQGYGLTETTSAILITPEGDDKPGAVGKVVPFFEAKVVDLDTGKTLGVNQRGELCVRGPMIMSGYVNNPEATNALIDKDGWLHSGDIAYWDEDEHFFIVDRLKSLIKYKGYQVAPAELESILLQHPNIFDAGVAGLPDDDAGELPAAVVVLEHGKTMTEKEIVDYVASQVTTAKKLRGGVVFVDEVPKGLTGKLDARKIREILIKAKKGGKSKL
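Purified P. pyralis luciferase, 10 nM final, with Km-level 10 uM D-luciferin and 10 uM ATP in 50 mM Tris acetate pH 7.5, 10 mM Mg acetate, 0.01% Tween-20, 0.05% BSA; 6-point qHTS titration about 60 µM downward; luminescence read.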
Hits are given with their value; 0 = inactive; ? = inconclusive; - = no result given; [ ] = another dose, or the depositor's remark. The call rests on the fitted dose curve; in most records, active means well fitted curve in the direction sought with a large enough effect; inconclusive means small, poorly fitted or top-dose-only effect, or another doubt; inactive means no such curve, though single readings can be large; an effect the other way counts as inactive or inconclusive.

SMILES	Rab9 prom act	ELG1 DNA repair	NPC1 prom act	ELG1 genotox	SMN2 splice enh	FLuc counter
O=C(CSc1ccccc1C(=O)O)NC1CCCCCC1	0	?	0	0	-	0
c1cncc(-c2csc(-c3cccnc3)n2)c1	0	0	0	0	-	?
N#Cc1cnn(-c2nc3sc4c(c3c(=O)[nH]2)CCCC4)c1N	0	?	0	0	0	6µM
COc1ccccc1NC(=O)COC(=O)C12CC3CC(CC(Cl)(C3)C1)C2	0	0	0	0	0	15µM
CC(=O)Nc1ccc(Nc2cc(C)nc3c(-c4ccccc4)cnn23)cc1	?	?	?	1.5µM	0	5.4µM
CCCN(CCC)c1cc(C)nc2nc(-c3ccc(Cl)cc3)nn12	-	-	-	-	0	0
O=C(/C=C/c1ccccc1Cl)N1CCCN(C(=O)/C=C/c2ccccc2Cl)CC1	0	0	0	0	0	19µM
CCc1ccc(OCC(=O)Nc2cccc3nsnc23)cc1	0	0	0	0	0	17µM
O=C(COC(=O)C12CC3CC(CC(O)(C3)C1)C2)Nc1ccc(Cl)cc1F	1.3µM	?	?	?	-	7.6µM
COc1cc(C(=O)Nc2ccc3c(c2)OCCO3)ccc1OC(C)C	3.2µM	?	?	?	11µM	7.6µM
COc1ccc(Br)cc1CNC(=O)C1CCN(c2nnc(-n3cccc3CNc3ccc(C)cc3)s2)CC1	-	-	-	-	0	0
O=C(/C=C\c1ccccc1)Nc1nccs1	0.89µM	?	1.6µM	?	4µM	1.9µM
COc1ccc(CCNc2oc(/C=C/c3ccc(OC)c(OC)c3)nc2C#N)cc1	-	-	-	-	0	0
c1ccc(-c2nc3ccccn3c2NCc2ccc3c(c2)OCO3)cc1	0	0	0	0	0	?
CCc1cccc(NC(=O)CCn2c(=O)c3cccn3c3cccnc32)c1	-	-	-	-	-	0
COc1ccccc1C(=O)NNC(=O)c1ccc(C)cc1	?	?	0	?	-	15.1µM
CCC(C)(C)OC	-	-	-	-	0	-
Cc1c(C(=O)NCc2ccccc2)oc2ccc(S(=O)(=O)N3CCCC3)cc12	0	14.6µM	0	0	0	0
CC(=O)c1ccc(OCc2cc(C(=O)NC(C)Cc3ccccn3)no2)cc1 (stereo unspecified)	0	0	0	0	-	0
COCCNC(=O)CSc1nnc(-c2ccc(OC)c(OC)c2)c(-c2ccc(OC)c(OC)c2)n1	-	-	-	-	-	0
CCOc1ccc2ncc3c(-c4cccc(OC)c4)nn(-c4ccccc4)c3c2c1	-	-	-	-	0	0
COc1cccc(/C=N/NC(=O)CCc2ccccc2)c1	0	0	0	0	0	11µM
Nc1ncnc2c1nc(Sc1ccc(Cl)cc1)n2[C@H]1OC2COP(=O)(O)O[C@@H]2C1O (stereo partly specified)	0	-	0	-	-	-
COc1ccc(N2CCn3c2nc2c3c(=O)n(CCCc3ccccc3)c(=O)n2C)c(OC)c1	0	21µM	0	0	0	0
COCCCN1C(=O)c2ccc(C(=O)NCCc3ccccc3)cc2C1=O	?	?	0	?	-	6µM
SMILES	Rab9 prom act	ELG1 DNA repair	NPC1 prom act	ELG1 genotox	SMN2 splice enh	FLuc counter
O=C(c1ccc2c(c1)N(Cc1ccc(Cl)cc1)C(=O)c1ccccc1S2(=O)=O)N1CCc2ccccc21	-	-	-	-	0	0
COCCn1c(C)cc(C2=NNC(=Nc3ccc(OC)cc3)SC2)c1C	?	0	0	0	0	?
COc1ccc(NC(=S)N2CCCC(c3nc4ccc(C)cc4[nH]3)C2)c(OC)c1 (stereo unspecified)	0	0	0	0	-	13µM
COc1ccc(N=C2S/C(=C\c3cc(C)n(C)c3C)C(=O)N2C)cc1	0	?	0	0	0	0
O=C1c2ccccc2NC(c2ccccc2O)N1O (stereo unspecified)	0	?	0	0	-	0
CC(C)(C)n1cnc2cc(NC(=O)c3ccco3)ccc21	0.708µM	?	0.282µM	?	-	9.53µM
Cc1c(C(=O)NCc2ccc3c(c2)OCO3)oc2ccc(S(=O)(=O)N3CCCC3)cc12	0	7.31µM	0	0	0	0
COc1ccc(NC(=O)c2[nH]nc3c2CSc2ccccc2-3)c(OC)c1	-	-	-	-	-	0
O=C(Nc1ccc(NC(=O)c2cccs2)c(Cl)c1)c1cccs1	?	?	?	?	-	17µM
O=C(O)c1cc(-c2ccc3c(c2)OCO3)nc2ccc(Cl)cc12	0	?	0	0	-	2.4µM
FC(F)Sc1ccc(NC(=S)NC2CCCCC2)cc1	?	?	0	?	?	11µM
Cc1cccc(-n2cc(CN3CCN(Cc4nccn4C)CC3)c(-c3cccc(F)c3)n2)c1	0	18µM	0	0	-	27µM
O=C1c2ccccc2C(=O)N1OCc1ccccc1[N+](=O)[O-]	0	0	0	0	0	16.9µM
O=C(NCc1ccc2c(c1)OCO2)Nc1ccc(Cl)cc1	0	?	0	?	-	0
Cc1ccc2sc(NC(=O)CSc3nc(C)cc(C)c3C#N)nc2c1	0	?	?	?	2.5µM	3.8µM
Cc1cccc(-n2cnc3cc(C(=O)N4CCCCC4)ccc32)c1	?	?	?	0	?	23.9µM
O=C(c1ccc(F)cc1)C1CCN(C(=S)Nc2ccc(F)cc2)CC1	0	10.3µM	0	0	-	0
Cc1ccc(OCc2nc(-c3ccccc3)no2)c(C)c1	2.24µM	?	2.24µM	3.16µM	10µM	3.01µM
CCN1CCN(Cc2c(O)ccc3c2O/C(=C\C=C\c2ccccc2)C3=O)CC1	0	?	0	0	0	11µM
CC(C)(C)n1ncc2c(=O)n(CC(=O)NC3CCCCC3)cnc21	?	?	?	?	0	?
Cc1cc(Cl)ccc1NC(=O)CCC(=O)N/N=C/c1cc([N+](=O)[O-])ccc1O	0	7.3µM	0	0	0	0
O=C(Nc1cccc(Br)c1)c1cccc(OC(=S)N2CCOCC2)c1	0	15µM	0	0	-	0
Cc1cc(C)cc(NC(=O)C2CCN(S(=O)(=O)c3ccc4c(c3)NC(=O)C(C)S4)CC2)c1 (stereo unspecified)	0	?	0	0	-	0
COc1cc(C(=O)NCC(c2ccco2)S(=O)(=O)c2cccs2)cc(OC)c1OC (stereo unspecified)	-	-	-	-	-	0
Cc1ccc(-n2c(C)cc(/C=C3\SC(=O)NC3=O)c2C)cc1	0.71µM	?	2.5µM	?	-	2.7µM
SMILES	Rab9 prom act	ELG1 DNA repair	NPC1 prom act	ELG1 genotox	SMN2 splice enh	FLuc counter
Cc1ccc(CNC(=O)[C@H]2C[C@@H]2[C@H](NP(=O)(c2ccccc2)c2ccccc2)c2ccccc2)c(F)c1F	-	-	-	-	0	-
CCOc1cc(CNC(=O)CCCn2c(=O)c3cccn3c3cccnc32)cc(OCC)c1OCC	0	16µM	0	0	0	0
CCCS(=O)(=O)NCCc1csc2nc(-c3ccc(OC)cc3)nn12	-	-	-	-	-	0
Cc1c(N/C=C/C(=O)c2cccs2)c(=O)n(-c2ccccc2)n1C	0	0	0	0	0	?
COc1cccc(C(=O)Nc2ccc3c(c2)C(=O)c2ccccc2C3=O)c1	?	?	3.2µM	?	0[1.84 µM]	?
COc1ccc(NC(=O)CCN2C(=O)c3ccccc3C2=O)cc1	0	0	0	0	-	0
Cc1ccc(SCc2nc3ccccc3n2CC(=O)Nc2c(C)cccc2C)cc1	0	0	0	0	0	0
S=C(c1ccc(-c2cccc(Cl)c2)o1)N1CCOCC1	3.55µM	?	3.16µM	3.55µM	25.1µM	5.36µM
Cc1ccc(C2=NN(S(C)(=O)=O)C(c3cccs3)C2)cc1 (stereo unspecified)	3.5µM	?	1.8µM	?	11µM	19µM

Assay outcomes as filed in PubChem BioAssay.
